SMILES strings stand for the structures. About 83,000 compounds went through this panel and 20% of them were active in at least one assay; those are over-represented in the sample as a whole.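 Single-dose data. Exposure time 48 hours. Values below 10 considered active.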 Values without a mark were called inactive. Active and inactive are the calls of the source.

This test deals with KM12 colon. Put plainly: NCI-60 one-dose screen, 48 h (100 = growth as untreated, 0 = no growth, -100 = all killed). The conditions noted are these: 10 µM unless noted.
For `CC(=O)c1ccc(Nc2nc(NCCO)nc(Nc3ccc(Cl)cc3)n2)cc1`, the growth was 90.8%. With `Cc1ccc(C2CC(c3ccc(Nc4nc(NCCO)nc(Nc5ccc(Cl)cc5)n4)cc3)=NN2c2cc(Cl)cc(Cl)c2)cc1` (centres undefined), the growth was 103%. With `CCCCN1CCN(c2ccc3nc(-c4ccc5nc(-c6ccc(OC)c(OC)c6)[nH]c5c4)[nH]c3c2)CC1` the figure was -53.5% (active). Consider `Cc1cccc(NC(=O)c2sc3nc4c(cc3c2N)CCCC4)c1C`, for which the growth is 8.85% (active). On to `CCOC(=O)c1cc2c(n1Cc1cc(OC)c(OC)c(OC)c1)-c1oncc1CCC2`, for which the growth is 28.4%. For `Clc1ccc(Oc2ccc(Nc3ncnc4onc(-c5ccccc5)c34)cc2)c(Cl)c1`, the growth is 103%. Consider `O=C(Nc1ccc(C23CC4CC(CC(c5ccccc5)(C4)C2)C3)cc1)c1cccs1`, for which the growth was 64.8%. With `COc1cc(C(=O)Nc2ccc(-c3nc4ccccc4[nH]3)cc2)cc(OC)c1OC`, the growth is 33.8%.

Turning to `CCOC(=O)C1(C(=O)OCC)N=C(c2ccccc2)C=C1c1ccccc1`, the growth was 93.6%.

`CC1=C(CC(=O)c2cccc([N+](=O)[O-])c2)C(=O)c2ccccc2C1=O`: the growth is 7.77% (active). Under `O=c1cc(NC2CCN(CCCc3ccccc3)CC2)c2cc(Cl)ccc2o1` stands 0.149% (active). With `O=S(=O)(Nc1ncccn1)c1ccc(NC2Nc3nc4ccccc4nc3S2)cc1` (centres undefined) the figure was 106%; with `COc1ccc(-c2cc(=O)c3c(OC)c4ccoc4c(/C=C/C=O)c3o2)cc1`, 80%; with `COc1cccc2cc(N(C)c3nc(C)nc4ccsc34)ccc12`, -1.06% (active).
